# About 410 targets per protein were measured; listed, in parts, are those with the strongest signals and a random draw of the rest.
# B1: Flo10 (Saccharomyces cerevisiae), P36170 (protein)
# chain: MPVAARYIFLTGLFLLSVANVALGTTEACLPAGEKKNGMTINFYQYSLKDSSTYSNPSYMAYGYADAEKLGSVSGQTKLSIDYSIPCNGASDTCACSDDDATEYSASQVVPVKRGVKLCSDNTTLSSKTEKRENDDCDQGAAYWSSDLFGFYTTPTNVTVEMTGYFLPPKTGTYTFGFATVDDSAILSVGGNVAFECCKQEQPPITSTDFTINGIKPWNADAPTDIKGSTYMYAGYYYPIKIVYSNAVSWGTLPVSVVLPDGTEVNDDFEGYVFSFDDNATQAHCSVPNPAEHARTCVSSATSSWSSSEVCTECTETESTSYVTPYVTSSSWSSSEVCTECTETESTSTSTPYVTSSSSSSSEVCTECTETESTSYVTPYVSSSTAAANYTSSFSSSSEVCTECTETESTSTSTPYVTSSSWSSSEVCTECTETESTSYVTPYVSSSTAAANYTSSFSSSSEVCTECTETESTSTSTPYVTSSSSSSSEVCTECTETESTSYVTPYVSSSTAAANYTSSFSSSSEVCTECTETESTSTSTPYVTSSSWSSSEVCTECTETESTSYVTPYVSSSTAAANYTSSFSSSSEVCTECTETESTSTSTPYATSSTGTATSFTASTSNTMTSLVQTDTTVSFSLSSTVSEHTNAPTSSVESNASTFISSNKGSVKSYVTSSIHSITPMYPSNQTVTSSSVVSTPITSESSESSASVTILPSTITSEFKPSTMKTKVVSISSSPTNLITSYDTTSKDSTVGSSTSSVSLISSISLPSSYSASSEQIFHSSIVSSNGQALTSFSSTKVSSSESSESHRTSPTTSSESGIKSSGVEIESTSTSSFSFHETSTASTSVQISSQFVTPSSPISTVAPRSTGLNSQTESTNSSKETMSSENSASVMPSSSATSPKTGKVTSDETSSGFSRDRTTVYRMTSETPSTNEQTTLITVSSCESNSCSNTVSSAVVSTATTTINGITTEYTTWCPLSATELTTVSKLESEEKTTLITVTSCESGVCSETASPAIVSTATATVNDVVTVYSTWSPQATNKLAVSSDIENSASKASFVSEAAETKSISRNNNFVPTSGTTSIETHTTTTSNASENSDNVSASEAVSSKSVTNPVLISVSQQPRGTPASSMIGSSTASLEMSSYLGIANHLLTNSGISIFIASLLLAIV
# How the values were obtained:
# Test in all cases: glycan array binding signal (z-score within array); higher = stronger binding
# Settings in all cases: glycan notation: IUPAC condensed, linker removed
# [1] = biological target: Fuc(a1-2)Gal(b1-3)GalNAc(a1-3)[Fuc(a1-2)]Gal(b1-4)Glc
# Summary of the method: (§1)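 The binding signal is a Z-score computed within each array. Data were drawn from 3228 arrays in the Consortium for Functional Glycomics database, restricted to those with a known protein sequence. Scores were averaged over arrays of the same protein sequence at different concentrations or buffers, and over linkers, and negative values can be taken as non-binding.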
# [2] = biological target: Fuc(a1-2)Gal(b1-3)GalNAc(a1-3)[Fuc(a1-2)]Gal(b1-4)GlcNAc
# Summary of the method: as §1
# [3] = biological target: Fuc(a1-2)Gal(b1-4)[Fuc(a1-3)]GlcNAc(b1-2)Man(a1-3)[Fuc(a1-2)Gal(b1-4)[Fuc(a1-3)]GlcNAc(b1-2)Man(a1-6)]Man(b1-4)GlcNAc(b1-4)GlcNAc
# Summary of the method: as §1
# [4] = biological target: Fuc(a1-2)Gal6S(b1-4)GlcNAc
# Summary of the method: as §1
# Fuc(a1-2)[Gal(a1-3)]Gal = biological target: Fuc(a1-2)[Gal(a1-3)]Gal
# Summary of the method: as §1
# [5] = biological target: Fuc(a1-2)[GalNAc(a1-3)]Gal(b1-3)GalNAc(a1-3)[Fuc(a1-2)]Gal(b1-4)GlcNAc
# Summary of the method: as §1
# [6] = biological target: Fuc(a1-2)[GalNAc(a1-3)]Gal(b1-3)GlcNAc
# Summary of the method: as §1
# [7] = biological target: Fuc(a1-2)[GalNAc(a1-3)]Gal(b1-4)GlcNAc(b1-2)Man(a1-3)[Fuc(a1-2)[GalNAc(a1-3)]Gal(b1-4)GlcNAc(b1-2)Man(a1-6)]Man(b1-4)GlcNAc(b1-4)GlcNAc
# Summary of the method: as §1
# [8] = biological target: Fuc(a1-2)[GalNAc(a1-3)]Gal(b1-4)GlcNAc(b1-3)Gal(b1-4)GlcNAc
# Summary of the method: as §1
# [9] = biological target: Fuc(a1-2)[GalNAc(a1-3)]Gal(b1-4)GlcNAc(b1-3)Gal(b1-4)GlcNAc(b1-3)Gal(b1-4)GlcNAc
# Summary of the method: as §1
# [10] = biological target: Fuc(a1-2)[GalNAc(a1-4)]Gal(b1-4)GlcNAc
# Summary of the method: as §1
# Gal(a1-2)Gal = biological target: Gal(a1-2)Gal
# Summary of the method: as §1
# [11] = biological target: Gal(a1-3)Gal(b1-4)GlcNAc(b1-3)GalNAc
# Summary of the method: as §1
# [12] = biological target: Gal(b1-3)GalNAc(a1-3)[Fuc(a1-2)]Gal(b1-4)Glc
# Summary of the method: as §1
# [13] = biological target: Gal(b1-3)GalNAc(b1-4)[Neu5Ac(a2-3)]Gal(b1-4)Glc
# Summary of the method: as §1
# [14] = biological target: Gal(b1-3)GlcNAc(a1-6)Gal(b1-4)GlcNAc
# Summary of the method: as §1
# [15] = biological target: Gal(b1-3)GlcNAc(b1-3)Gal(b1-3)GlcNAc
# Summary of the method: as §1
# [16] = biological target: Gal(b1-3)GlcNAc(b1-3)Gal(b1-4)GlcNAc
# Summary of the method: as §1
# [17] = biological target: Gal(b1-4)GlcNAc(b1-2)Man(a1-6)[GlcNAc(b1-2)Man(a1-3)]Man(b1-4)GlcNAc(b1-4)GlcNAc
# Summary of the method: as §1
# [18] = biological target: Gal3S(b1-4)[Fuc(a1-3)]Glc6S
# Summary of the method: as §1
# GalNAc(a1-3)GalNAc = biological target: GalNAc(a1-3)GalNAc
# Summary of the method: as §1
# [19] = biological target: GalNAc(a1-3)GalNAc(a1-3)Gal(a1-4)Gal(b1-4)GlcNAc
# Summary of the method: as §1
# Glc(a1-4)Glc = biological target: Glc(a1-4)Glc
# Summary of the method: as §1
# [20] = biological target: GlcNAc(b1-2)Gal(b1-3)GalNAc
# Summary of the method: as §1
# [21] = biological target: GlcNAc(b1-2)Man(a1-3)[GlcNAc(b1-2)Man(a1-6)]Man(b1-4)GlcNAc(b1-4)GlcNAc
# Summary of the method: as §1
# [22] = biological target: GlcNAc(b1-3)Gal(b1-4)GlcNAc
# Summary of the method: as §1
# [23] = biological target: GlcNAc(b1-4)Gal(b1-4)GlcNAc
# Summary of the method: as §1
# Kdn(a2-3)Gal(b1-3)GalNAc = biological target: Kdn(a2-3)Gal(b1-3)GalNAc
# Summary of the method: as §1
# Kdn(a2-3)Gal(b1-4)GlcNAc = biological target: Kdn(a2-3)Gal(b1-4)GlcNAc
# Summary of the method: as §1
# [24] = biological target: Man(a1-2)Man(a1-6)[Man(a1-3)]Man(a1-6)[Man(a1-2)Man(a1-2)Man(a1-3)]Man(b1-4)GlcNAc(b1-4)GlcNAc
# Summary of the method: as §1
# [25] = biological target: Neu5Ac(a2-3)Gal(b1-4)[Fuc(a1-3)]GlcNAc(b1-3)GalNAc
# Summary of the method: as §1
# Neu5Ac(a2-3)GalNAc = biological target: Neu5Ac(a2-3)GalNAc
# Summary of the method: as §1
# Neu5Ac(a2-6)Gal = biological target: Neu5Ac(a2-6)Gal
# Summary of the method: as §1
# [26] = biological target: Neu5Ac(a2-8)Neu5Ac(a2-8)Neu5Ac(a2-8)Neu5Ac(a2-3)[GalNAc(b1-4)]Gal(b1-4)Glc
# Summary of the method: as §1
binder,measurement,setting,value
B1,glycan array binding signal (z-score),[1],-0.704
same,glycan array binding signal (z-score),[2],0.044
same,glycan array binding signal (z-score),[3],-0.165
same,glycan array binding signal (z-score),[4],0.331
same,glycan array binding signal (z-score),Fuc(a1-2)[Gal(a1-3)]Gal,-0.579
same,glycan array binding signal (z-score),[5],1.12
same,glycan array binding signal (z-score),[6],-0.144
same,glycan array binding signal (z-score),[7],3.27
same,glycan array binding signal (z-score),[8],4.78
same,glycan array binding signal (z-score),[9],5.34
same,glycan array binding signal (z-score),[10],-0.76
same,glycan array binding signal (z-score),Gal(a1-2)Gal,3.67
same,glycan array binding signal (z-score),[11],-0.351
same,glycan array binding signal (z-score),[12],3.64
same,glycan array binding signal (z-score),[13],0.092
same,glycan array binding signal (z-score),[14],0.52
same,glycan array binding signal (z-score),[15],3.58
same,glycan array binding signal (z-score),[16],0.23
same,glycan array binding signal (z-score),[17],0.034
same,glycan array binding signal (z-score),[18],-0.042
same,glycan array binding signal (z-score),GalNAc(a1-3)GalNAc,0.641
same,glycan array binding signal (z-score),[19],1.74
same,glycan array binding signal (z-score),Glc(a1-4)Glc,-0.77
same,glycan array binding signal (z-score),[20],-0.768
same,glycan array binding signal (z-score),[21],-0.394
same,glycan array binding signal (z-score),[22],-0.536
same,glycan array binding signal (z-score),[23],-0.716
same,glycan array binding signal (z-score),Kdn(a2-3)Gal(b1-3)GalNAc,0.113
same,glycan array binding signal (z-score),Kdn(a2-3)Gal(b1-4)GlcNAc,-0.202
same,glycan array binding signal (z-score),[24],-0.712
same,glycan array binding signal (z-score),[25],-0.323
same,glycan array binding signal (z-score),Neu5Ac(a2-3)GalNAc,-0.639
same,glycan array binding signal (z-score),Neu5Ac(a2-6)Gal,5.85
same,glycan array binding signal (z-score),[26],0.14

# — the supplement of paper PMC8728848
